Drawing on PubChem BioAssay, this text covers growth inhibition and outcome for 40 molecules.

Structures are written as SMILES. For some assays here: Results with a measured potency or affinity are listed apart. Calls of active or inactive are those of the source. Unless noted, the rule behind the calls is not given here.

Calcium-dependent protein kinase 1 (Plasmodium falciparum (isolate 3D7)), sequence (P62344 whole entry, looked up): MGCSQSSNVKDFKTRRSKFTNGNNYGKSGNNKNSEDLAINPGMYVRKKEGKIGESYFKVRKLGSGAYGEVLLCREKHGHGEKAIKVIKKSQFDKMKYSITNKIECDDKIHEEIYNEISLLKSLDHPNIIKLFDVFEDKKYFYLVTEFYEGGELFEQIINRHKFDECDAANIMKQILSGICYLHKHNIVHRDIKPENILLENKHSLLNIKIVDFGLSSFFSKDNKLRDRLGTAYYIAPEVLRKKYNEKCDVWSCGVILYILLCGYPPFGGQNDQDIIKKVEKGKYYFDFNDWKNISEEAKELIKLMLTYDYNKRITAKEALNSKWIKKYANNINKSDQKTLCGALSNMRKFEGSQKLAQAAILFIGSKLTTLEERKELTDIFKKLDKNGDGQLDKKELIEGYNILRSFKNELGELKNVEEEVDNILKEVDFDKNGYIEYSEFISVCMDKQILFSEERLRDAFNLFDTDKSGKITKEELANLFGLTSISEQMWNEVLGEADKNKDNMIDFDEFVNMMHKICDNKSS

Test system in the first assay: not listed separately
Put plainly: inhibition of 3D7 malaria parasite growth – strain 3D7 (AID 2306).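 Note: 0% = DMSO wells and 100% = chloroquine plus artemisinin control wells.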 Conditions: P. falciparum 3D7 erythrocytic growth, LDH absorbance, 72 h; at 2 µM; active compounds read high.
For the molecule `Cc1ccccc1Nc1cc(Nc2ccccc2C)c2ccccc2n1`, the growth inhibition was 96% (active).
For the molecule `CCC[C@@H]([C@@H](CC1CCCCC1)C(=O)N[C@H](C(=O)Nc1nccs1)C(C)(C)SC)N(O)C=O`, the growth inhibition was 97% (active).
On the same count and under the same terms, as for `CCNc1cc(C(=O)N[C@@H](Cc2ccccc2)[C@H](O)CNC(C)CC(C)C)c(F)c(N2CCCCS2(=O)=O)c1` (stereo not given in full), the figure is 95% (active).
As to `CC1SC(=S)NC1C(=O)O` (stereo not given), the growth inhibition was 94% (active).
Same read-out and setting: the result for `O=C(Nc1ccc(-c2nc3ccccc3[nH]2)cc1)c1ccc(S(=O)(=O)N2CCc3ccccc32)cc1` reads 102% (active); that for `C=CCc1c(C(=O)NCC23CC4CC(CC(C4)C2)C3)[nH]c2ccccc2c1=O`, 86% (active); that for `COc1ccc2nccc(NN=Cc3cccc(F)c3)c2c1`, 102% (active).
On the same count and under the same terms, as for `CN(C)CCC1CCCc2ccc(NC(=O)Nc3cccc(Cl)c3Cl)cc21` (stereo not given), the figure is 93% (active); as for `O=C(Nc1ccc(Cl)c(C(F)(F)F)c1)NC1CCN(CCCCCNC(=O)[C@@H]2C[C@H]2c2ccc(Cl)c(Cl)c2)CC1`, 100% (active).
Consider `CO/C(=C\C=C\c1cc2cc(Cl)c(Cl)cc2[nH]1)C(=O)NC1CCN(CCNc2ccccc2)CC1`, for which the growth inhibition is 102% (active).
On to `O=C(Nc1ccc(-c2cccc(-c3nc4ccccc4[nH]3)c2)cc1)Nc1ccc2c(c1)OCO2`, for which the growth inhibition is 102% (active).
For `CN1CCN(CC(=O)Nc2ccc(-c3ccc(-c4nc5ccc(C(F)(F)F)cc5[nH]4)cc3)cc2)CC1`, the growth inhibition is 101% (active).
Still for that read-out and setting: the result for `O=C(c1cccs1)N1CCN(c2ccc([N+](=O)[O-])c(NC3CC3)c2)CC1` reads 100% (active); that for `CC(C)(C)c1ccccc1SC1=C(O)CC2(CCNCC2)OC1=O`, 99% (active); that for `Cc1cc(C)c(C(=O)Nc2ccc3nc(C)cc(N)c3c2)c(C)c1`, 84% (active).
Same read-out and setting: the result for `CC(=O)Nc1ccc(CN(Cc2cccc(OC(C)(C)C)c2)Cc2ccc3c(c2)OCCO3)cc1` reads 95% (active); that for `CC1CCCN(S(=O)(=O)c2ccc(NC(=O)c3cc(-c4ccccc4O)n[nH]3)cc2)C1` (stereo not given), 93% (active); that for `CC(=O)c1cccc(NC(=O)NC2CCN(c3ccnc(Nc4ccc(F)cc4)n3)C2)c1` (stereo not given), 99% (active).
Take `O=C(Nc1ccc(C(=O)OCC(c2ccccc2)c2ccccc2)cc1)N[C@@H](Cc1ccc(O)cc1)C(=O)NC1CCN(Cc2ccc(O)cc2)C1` (stereo not given in full): the growth inhibition was 96% (active).
On the same count and under the same terms, the result for `Nc1ccnc2ccc(OCCCCCCc3ccccc3)cc12` reads 100% (active).
For the molecule `COc1ccc(-c2nonc2NC(=O)c2ccc(C(C)(C)C)cc2)cc1OC`, the growth inhibition was 99% (active).
On the same count and under the same terms, as for `O=C(O)c1ccc2c(c1)N(C(=O)CNCc1ccc(F)cc1)CC(=O)N2CCCc1ccccc1`, the figure is 95% (active); as for `O=C(c1ccc([N+](=O)[O-])o1)N1CCC(c2cn(Cc3cccc(F)c3)c3ccccc23)CC1`, 97% (active); as for `CCN=C1NC2=C(CC(C(C)(C)C)CC2)C2(CCC(C(C)(C)C)CC2)S1` (stereo not given), 99% (active).
The same measure, in the same setting: the result for `O=C(NCCCCN1CCC(c2ccc3c(c2OC(=O)c2ccc(NC(=O)c4ccc(Cl)cc4)cc2)CCCC3)CC1)c1ccc(NC(=O)c2ccc(Cl)cc2)cc1` reads 101% (active).
In the case of `COc1ccc(C=CC(=O)NC(=O)c2ccccc2OC(=O)c2ccccc2)cc1OC`, the growth inhibition was 87% (active).
On to `Cc1cccc(NC(=O)N(Cc2cc3cc(C)cc(C)c3[nH]c2=O)C2CC2)c1`, for which the growth inhibition was 97% (active).
Regarding `CCc1cn2c3c(cc(C(=O)N[C@@H](Cc4ccccc4)[C@H](O)CNCCOC)cc13)N(C)S(=O)(=O)CC2`, the growth inhibition was 98% (active).
Still for that read-out and setting: as for `CC(C)(C)c1ccc(CN2CCC(NC(=O)c3ccc(-c4cccc(Cl)c4)s3)CC2)cc1`, the figure is 99% (active); as for `Cc1cc(N[C@@H](CC(C)C)C(=O)NCc2cccs2)nc(NCCc2cccs2)n1`, 92% (active); as for `COC(=O)c1cccc(CNCc2cccc(-c3ccc(-c4nc5c(C)cccc5[nH]4)s3)c2)c1`, 103% (active).
The same measure, in the same setting: the result for `Oc1ccc(-c2ccccc2)cc1CN1CCCCCC1` reads 95% (active); that for `c1cc(CNC2Cc3ccccc3C2)cc(-c2cnc(N3CCNCC3)nc2)c1`, 93% (active); that for `COc1cc(Cc2cnc(N)nc2N)c2ccsc2c1OC`, 92% (active).
On to `CC(C)Nc1nc(NCCc2cnc[nH]2)nc(NCc2ccc(Cl)c(Cl)c2)n1`, for which the growth inhibition was 88% (active).
On to `COC(=O)C(Cc1ccccc1)C(CSCc1ccc(OC)cc1)C(=O)N[C@@H](C(=O)OC(C)(C)C)c1ccc(C(C)(C)C)cc1` (stereo not given in full), for which the growth inhibition is 93% (active).
In the case of `CC[C@H](NC(=O)c1c(CCCN2CCN(c3ccccc3)CC2)c(-c2ccccc2)nc2cc(O)ccc12)c1ccccc1`, the growth inhibition was 96% (active).
Same read-out and setting: the result for `CC(=O)NC1=NC(C)(C)N(OCCCOc2ccc(Cl)c(Cl)c2)C(NC(C)=O)=N1` reads 96% (active); that for `CC(CN1CCN(C)CC1)C(=O)Nc1ccc(-c2ccc(-c3nc4ccccc4[nH]3)s2)cc1` (stereo not given), 100% (active).
On the same count and under the same terms, the result for `CCN(c1cc(C)nc(Nc2ccc(Cl)cc2)n1)[C@H]1CCN(Cc2ccccc2)C1` reads 94% (active).

Another assay addresses Calcium-dependent protein kinase 1 (Plasmodium falciparum (isolate 3D7)) (UniProt P62344). Put plainly: PfCDPK1 kinase inhibitors, biochemical, TCAMS library (AID 1159585; cut-off not given, nearly all actives have IC50 up to about 0.98 µM;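 note: inhibitors leave more ATP so luminescence rises with inhibition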). Conditions: recombinant PfCDPK1, Kinase-Glo ATP depletion luminescence. For orientation: In Kinase-Glo more light means more ATP remaining.
Turning to `Cc1ccccc1Nc1cc(Nc2ccccc2C)c2ccccc2n1`, the result was inactive.
As for `CCC[C@@H]([C@@H](CC1CCCCC1)C(=O)N[C@H](C(=O)Nc1nccs1)C(C)(C)SC)N(O)C=O`, the result was inactive.
Same read-out and setting: the result for `CCNc1cc(C(=O)N[C@@H](Cc2ccccc2)[C@H](O)CNC(C)CC(C)C)c(F)c(N2CCCCS2(=O)=O)c1` (stereo not given in full) reads “inactive”; that for `CC1SC(=S)NC1C(=O)O` (stereo not given), “inactive”.
The same measure, in the same setting: the result for `O=C(Nc1ccc(-c2nc3ccccc3[nH]2)cc1)c1ccc(S(=O)(=O)N2CCc3ccccc32)cc1` reads “inactive”; that for `C=CCc1c(C(=O)NCC23CC4CC(CC(C4)C2)C3)[nH]c2ccccc2c1=O`, “inactive”; that for `COc1ccc2nccc(NN=Cc3cccc(F)c3)c2c1`, “inactive”.
On the same count and under the same terms, as for `CN(C)CCC1CCCc2ccc(NC(=O)Nc3cccc(Cl)c3Cl)cc21` (stereo not given), the entry is “inactive”.
For `O=C(Nc1ccc(Cl)c(C(F)(F)F)c1)NC1CCN(CCCCCNC(=O)[C@@H]2C[C@H]2c2ccc(Cl)c(Cl)c2)CC1`, the result was inactive.
On the same count and under the same terms, the result for `CO/C(=C\C=C\c1cc2cc(Cl)c(Cl)cc2[nH]1)C(=O)NC1CCN(CCNc2ccccc2)CC1` reads “inactive”.
As for `O=C(Nc1ccc(-c2cccc(-c3nc4ccccc4[nH]3)c2)cc1)Nc1ccc2c(c1)OCO2`, the outcome was inactive.
Regarding `CN1CCN(CC(=O)Nc2ccc(-c3ccc(-c4nc5ccc(C(F)(F)F)cc5[nH]4)cc3)cc2)CC1`, the result was inactive.
Same read-out and setting: as for `O=C(c1cccs1)N1CCN(c2ccc([N+](=O)[O-])c(NC3CC3)c2)CC1`, the entry is “inactive”; as for `CC(C)(C)c1ccccc1SC1=C(O)CC2(CCNCC2)OC1=O`, “inactive”; as for `Cc1cc(C)c(C(=O)Nc2ccc3nc(C)cc(N)c3c2)c(C)c1`, “inactive”.
Consider `CC(=O)Nc1ccc(CN(Cc2cccc(OC(C)(C)C)c2)Cc2ccc3c(c2)OCCO3)cc1`, for which the result was inactive.
As to `CC1CCCN(S(=O)(=O)c2ccc(NC(=O)c3cc(-c4ccccc4O)n[nH]3)cc2)C1` (stereo not given), the result was inactive.
Take `CC(=O)c1cccc(NC(=O)NC2CCN(c3ccnc(Nc4ccc(F)cc4)n3)C2)c1` (stereo not given): the result was inactive.
On the same count and under the same terms, the result for `O=C(Nc1ccc(C(=O)OCC(c2ccccc2)c2ccccc2)cc1)N[C@@H](Cc1ccc(O)cc1)C(=O)NC1CCN(Cc2ccc(O)cc2)C1` (stereo not given in full) reads “inactive”; that for `Nc1ccnc2ccc(OCCCCCCc3ccccc3)cc12`, “inactive”; that for `COc1ccc(-c2nonc2NC(=O)c2ccc(C(C)(C)C)cc2)cc1OC`, “inactive”.
The same measure, in the same setting: as for `O=C(O)c1ccc2c(c1)N(C(=O)CNCc1ccc(F)cc1)CC(=O)N2CCCc1ccccc1`, the entry is “inactive”; as for `O=C(c1ccc([N+](=O)[O-])o1)N1CCC(c2cn(Cc3cccc(F)c3)c3ccccc23)CC1`, “inactive”.
`CCN=C1NC2=C(CC(C(C)(C)C)CC2)C2(CCC(C(C)(C)C)CC2)S1` (stereo not given): the result was inactive.
Turning to `O=C(NCCCCN1CCC(c2ccc3c(c2OC(=O)c2ccc(NC(=O)c4ccc(Cl)cc4)cc2)CCCC3)CC1)c1ccc(NC(=O)c2ccc(Cl)cc2)cc1`, the outcome was inactive.
Still for that read-out and setting: as for `COc1ccc(C=CC(=O)NC(=O)c2ccccc2OC(=O)c2ccccc2)cc1OC`, the entry is “inactive”; as for `Cc1cccc(NC(=O)N(Cc2cc3cc(C)cc(C)c3[nH]c2=O)C2CC2)c1`, “inactive”; as for `CCc1cn2c3c(cc(C(=O)N[C@@H](Cc4ccccc4)[C@H](O)CNCCOC)cc13)N(C)S(=O)(=O)CC2`, “inactive”.
Still for that read-out and setting: the result for `CC(C)(C)c1ccc(CN2CCC(NC(=O)c3ccc(-c4cccc(Cl)c4)s3)CC2)cc1` reads “inactive”; that for `Cc1cc(N[C@@H](CC(C)C)C(=O)NCc2cccs2)nc(NCCc2cccs2)n1`, “inactive”.
Turning to `COC(=O)c1cccc(CNCc2cccc(-c3ccc(-c4nc5c(C)cccc5[nH]4)s3)c2)c1`, the outcome was inactive.
Still for that read-out and setting: the result for `Oc1ccc(-c2ccccc2)cc1CN1CCCCCC1` reads “inactive”; that for `c1cc(CNC2Cc3ccccc3C2)cc(-c2cnc(N3CCNCC3)nc2)c1`, “inactive”.
On the same count and under the same terms, the result for `COc1cc(Cc2cnc(N)nc2N)c2ccsc2c1OC` reads “inactive”; that for `CC(C)Nc1nc(NCCc2cnc[nH]2)nc(NCc2ccc(Cl)c(Cl)c2)n1`, “inactive”; that for `COC(=O)C(Cc1ccccc1)C(CSCc1ccc(OC)cc1)C(=O)N[C@@H](C(=O)OC(C)(C)C)c1ccc(C(C)(C)C)cc1` (stereo not given in full), “inactive”.
On to `CC[C@H](NC(=O)c1c(CCCN2CCN(c3ccccc3)CC2)c(-c2ccccc2)nc2cc(O)ccc12)c1ccccc1`, for which the outcome was inactive.
Turning to `CC(=O)NC1=NC(C)(C)N(OCCCOc2ccc(Cl)c(Cl)c2)C(NC(C)=O)=N1`, the outcome was inactive.
On the same count and under the same terms, as for `CC(CN1CCN(C)CC1)C(=O)Nc1ccc(-c2ccc(-c3nc4ccccc4[nH]3)s2)cc1` (stereo not given), the entry is “inactive”.
With `CCN(c1cc(C)nc(Nc2ccc(Cl)cc2)n1)[C@H]1CCN(Cc2ccccc2)C1`, the outcome was inactive.
